Laboratory results from PubChem BioAssay (NCATS).
Inconclusive results are not listed. Entries that show only a call come without a potency. Calls of active or inactive are those of the source. Unless noted, calls come from the whole dose curve; as a rule, active = well fitted curve in the direction sought with a large enough effect; inconclusive = small, poorly fitted or top-dose-only effect, or another doubt; inactive = no such curve, though single readings can be large; an effect the other way counts as inactive or inconclusive.

Experiments:
[1] = Natriuretic polypeptide receptor (hNpr1) antagonism - Pilot counterscreen GloSensor control cell line (AID 1347045; calls by dose curve; note: series mostly up to about 38 µM)
In short: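 HEK293 cGMP-sensor cells; 2% GloSensor reagent 2 h RT; LOPAC compounds in 1:5 titrations 30-50 min; 50 uM SNP 20 min; luminescence pre-read and post-read.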

[2] = target: Atrial natriuretic peptide receptor 1 (Homo sapiens) (UniProt P16066); experiment: Natriuretic polypeptide receptor (hNpr1) antagonism - Pilot screen (AID 1347049; calls by dose curve;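 note: HEK293 cells with hNpr1 and GloSensor cGMP luciferase stimulated by 0.1 nM hNppA; agonist-evoked cGMP luminescence read 20 min after hNppA addition; series mostly up to about 58 µM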)
Chain of Atrial natriuretic peptide receptor 1 (Homo sapiens) (P16066 whole entry, looked up): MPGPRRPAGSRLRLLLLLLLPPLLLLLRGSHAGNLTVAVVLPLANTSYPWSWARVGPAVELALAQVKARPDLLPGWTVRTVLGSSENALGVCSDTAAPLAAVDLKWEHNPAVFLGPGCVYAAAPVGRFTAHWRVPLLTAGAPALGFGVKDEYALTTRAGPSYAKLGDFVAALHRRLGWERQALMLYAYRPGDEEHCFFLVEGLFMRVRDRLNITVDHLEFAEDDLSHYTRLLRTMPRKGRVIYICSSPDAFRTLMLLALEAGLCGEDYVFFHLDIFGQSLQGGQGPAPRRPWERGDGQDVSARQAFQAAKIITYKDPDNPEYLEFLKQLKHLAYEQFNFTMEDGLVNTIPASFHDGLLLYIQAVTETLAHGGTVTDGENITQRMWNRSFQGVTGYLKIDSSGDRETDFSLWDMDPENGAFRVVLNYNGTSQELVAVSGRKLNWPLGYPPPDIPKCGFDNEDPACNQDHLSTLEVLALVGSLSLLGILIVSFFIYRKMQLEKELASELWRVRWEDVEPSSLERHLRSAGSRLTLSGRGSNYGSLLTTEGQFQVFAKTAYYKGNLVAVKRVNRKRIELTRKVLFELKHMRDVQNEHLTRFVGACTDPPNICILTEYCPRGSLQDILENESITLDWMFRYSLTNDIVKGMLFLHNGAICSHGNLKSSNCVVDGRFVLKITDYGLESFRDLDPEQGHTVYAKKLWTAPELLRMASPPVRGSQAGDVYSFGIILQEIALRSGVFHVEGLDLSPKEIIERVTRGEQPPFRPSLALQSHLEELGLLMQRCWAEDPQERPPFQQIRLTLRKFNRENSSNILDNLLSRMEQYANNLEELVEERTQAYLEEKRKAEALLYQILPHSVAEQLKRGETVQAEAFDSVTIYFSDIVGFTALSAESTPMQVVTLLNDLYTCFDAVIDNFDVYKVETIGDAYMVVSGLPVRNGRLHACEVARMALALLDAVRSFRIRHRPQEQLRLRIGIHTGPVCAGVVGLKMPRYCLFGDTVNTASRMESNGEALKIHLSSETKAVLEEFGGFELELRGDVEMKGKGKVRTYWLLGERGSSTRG
In short: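 Receptor antagonism read as cGMP-dependent luminescence in hNpr1/pGS-40F HEK293 cells: pre-read after 30 min compound exposure, post-read 20 min after hNppA agonist at 0.1 nM final, all at room temperature, protected from light; A-71915 titration as control.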

[3] = target: Atrial natriuretic peptide receptor 2 (Homo sapiens) (UniProt P20594); experiment: Natriuretic polypeptide receptor (hNpr2) antagonism - Pilot subtype selectivity assay (AID 1347050; calls by dose curve)
Chain of Atrial natriuretic peptide receptor 2 (Homo sapiens) (P20594 whole entry, looked up): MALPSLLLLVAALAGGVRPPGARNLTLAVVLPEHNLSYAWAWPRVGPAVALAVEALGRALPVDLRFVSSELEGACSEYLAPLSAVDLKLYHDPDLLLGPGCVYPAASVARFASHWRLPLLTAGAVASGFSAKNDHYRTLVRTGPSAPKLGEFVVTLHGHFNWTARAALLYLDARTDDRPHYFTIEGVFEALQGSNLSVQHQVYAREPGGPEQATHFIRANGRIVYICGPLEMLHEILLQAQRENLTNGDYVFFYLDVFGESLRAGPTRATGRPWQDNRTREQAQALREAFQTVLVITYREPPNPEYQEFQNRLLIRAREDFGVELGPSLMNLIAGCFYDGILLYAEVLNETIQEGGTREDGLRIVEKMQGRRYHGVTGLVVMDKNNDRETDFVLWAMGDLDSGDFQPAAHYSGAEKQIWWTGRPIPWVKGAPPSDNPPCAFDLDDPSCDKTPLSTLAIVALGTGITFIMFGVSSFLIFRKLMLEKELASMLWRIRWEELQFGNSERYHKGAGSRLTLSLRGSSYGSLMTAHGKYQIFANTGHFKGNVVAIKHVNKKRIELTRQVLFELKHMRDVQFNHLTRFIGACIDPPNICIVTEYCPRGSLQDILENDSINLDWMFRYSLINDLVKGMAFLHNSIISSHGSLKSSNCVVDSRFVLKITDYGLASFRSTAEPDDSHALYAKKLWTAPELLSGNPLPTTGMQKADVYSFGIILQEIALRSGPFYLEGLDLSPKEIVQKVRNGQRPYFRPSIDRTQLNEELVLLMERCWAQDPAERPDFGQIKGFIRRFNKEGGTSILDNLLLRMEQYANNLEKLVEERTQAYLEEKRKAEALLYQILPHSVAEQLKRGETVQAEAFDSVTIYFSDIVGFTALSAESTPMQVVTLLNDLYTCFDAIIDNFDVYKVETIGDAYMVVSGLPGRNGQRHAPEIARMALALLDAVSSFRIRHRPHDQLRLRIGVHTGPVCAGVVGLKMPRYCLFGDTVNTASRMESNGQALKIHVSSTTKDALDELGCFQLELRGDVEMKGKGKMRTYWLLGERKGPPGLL
In short: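 Antagonist mode: compounds (LOPAC1280, seven 1:5 dilutions) added 30 min before 1 nM hNppC stimulation of hNpr2-HEK293 cGMP-sensor cells; luminescence read before and 20 min after agonist at ambient temperature.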

[4] = NS1 protein of Zika virus - qHTS assay to identify small molecule inhibitors in human HEK 293 cells (AID 1347053); note: nearly all actives have a fitted effect of over 55% in size; note: potency is the fitted concentration of half-maximal effect
In short: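 Read-out is a two-antibody TR-FRET for ZIKV NS1, normalized between uninfected cells and infected cells. Compound added 1 h before MR766 infection at MOI 0.5; human HEK 293 cells incubated 24 h, 37 C.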

[5] = target: T1, Tyrosine-protein phosphatase non-receptor type substrate 1 (Homo sapiens) + Leukocyte surface antigen CD47 (Homo sapiens) (UniProt P78324+Q08722); experiment: CD47-SIRPalpha protein protein interaction - LANCE assay qHTS validation (AID 1347057; active = well fitted curve in the direction sought with a large enough effect in the signal ratio, with a control signal flat, not every such curve was filed as active; the % refers to the signal ratio; note: series mostly up to about 38 µM)
T1 sequence (P78324 whole entry, looked up, the tested form may be a part): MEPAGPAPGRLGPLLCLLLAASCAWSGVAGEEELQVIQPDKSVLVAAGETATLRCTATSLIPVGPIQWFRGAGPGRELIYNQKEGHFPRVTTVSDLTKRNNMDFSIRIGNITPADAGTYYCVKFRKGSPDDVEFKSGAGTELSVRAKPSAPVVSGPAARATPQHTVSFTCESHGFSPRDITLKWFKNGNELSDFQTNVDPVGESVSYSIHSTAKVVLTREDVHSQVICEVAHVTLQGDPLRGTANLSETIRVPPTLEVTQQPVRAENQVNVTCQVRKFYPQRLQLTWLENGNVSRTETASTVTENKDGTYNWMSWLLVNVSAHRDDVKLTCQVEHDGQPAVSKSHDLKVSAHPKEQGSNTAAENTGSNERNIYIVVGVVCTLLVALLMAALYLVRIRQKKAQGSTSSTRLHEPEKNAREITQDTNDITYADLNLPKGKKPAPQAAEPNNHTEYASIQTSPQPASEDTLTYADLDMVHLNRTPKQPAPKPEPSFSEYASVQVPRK
T1 sequence (Q08722 whole entry, looked up, the tested form may be a part): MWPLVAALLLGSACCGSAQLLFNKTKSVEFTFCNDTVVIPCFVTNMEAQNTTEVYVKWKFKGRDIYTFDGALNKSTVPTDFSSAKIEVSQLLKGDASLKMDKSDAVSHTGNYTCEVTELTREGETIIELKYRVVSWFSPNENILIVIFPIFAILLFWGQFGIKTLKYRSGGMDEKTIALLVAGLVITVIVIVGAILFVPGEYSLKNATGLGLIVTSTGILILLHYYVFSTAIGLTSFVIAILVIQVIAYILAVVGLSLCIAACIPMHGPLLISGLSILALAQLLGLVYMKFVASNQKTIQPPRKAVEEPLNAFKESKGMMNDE
In short: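 Inhibition of soluble CD47/SIRPalpha ectodomain association by titrated compounds, measured as 665/615 nm time-resolved FRET ratio after sequential 30 min room-temperature incubations.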

[6] = target: T1, Tyrosine-protein phosphatase non-receptor type substrate 1 (Homo sapiens) + Leukocyte surface antigen CD47 (Homo sapiens); experiment: CD47-SIRPalpha protein protein interaction - HTRF assay qHTS validation (AID 1347058; active = well fitted curve in the direction sought with a large enough effect in the signal ratio, not every such curve was filed as active; the % refers to the signal ratio; note: series mostly up to about 38 µM)
In short: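 Soluble extracellular domains (6His-CD47, Avi-tag-biotinylated SIRPalpha) in PBS pH 7.4 with 0.05% IGEPAL CA-630. Compounds were preincubated 30 min at RT with CD47 and anti-His-Eu, then SIRPalpha and SAV-XL665 were added. TR-FRET 665/615 ratio.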

[7] = target: T1, Tyrosine-protein phosphatase non-receptor type substrate 1 (Homo sapiens) + Leukocyte surface antigen CD47 (Homo sapiens); experiment: CD47-SIRPalpha protein protein interaction - Alpha assay qHTS validation (AID 1347059);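 note: bead proximity luminescence from CD47 binding SIRPalpha after compound preincubation with SIRPalpha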
In short: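 AlphaScreen signal between CD47-His (12.5 nM) and biotin-SIRPalpha (25 nM) soluble extracellular domains, bead-captured via Ni-NTA and streptavidin. Compounds, in 7-point titrations, met SIRPalpha 30 min before CD47; PBS pH 7.4 with 0.05% IGEPAL.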

[8] = target: Parathyroid hormone/parathyroid hormone-related peptide receptor (Homo sapiens) (UniProt Q03431); experiment: qHTS for PTHR1 Agonists: Optimization Screen against the NCGC LOPAC library (AID 1347079);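 note: GloSensor cAMP luminescence in HEK-293 GP2 cells expressing human PTHR1 with IBMX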
Chain of Parathyroid hormone/parathyroid hormone-related peptide receptor (Homo sapiens) (Q03431 whole entry, looked up): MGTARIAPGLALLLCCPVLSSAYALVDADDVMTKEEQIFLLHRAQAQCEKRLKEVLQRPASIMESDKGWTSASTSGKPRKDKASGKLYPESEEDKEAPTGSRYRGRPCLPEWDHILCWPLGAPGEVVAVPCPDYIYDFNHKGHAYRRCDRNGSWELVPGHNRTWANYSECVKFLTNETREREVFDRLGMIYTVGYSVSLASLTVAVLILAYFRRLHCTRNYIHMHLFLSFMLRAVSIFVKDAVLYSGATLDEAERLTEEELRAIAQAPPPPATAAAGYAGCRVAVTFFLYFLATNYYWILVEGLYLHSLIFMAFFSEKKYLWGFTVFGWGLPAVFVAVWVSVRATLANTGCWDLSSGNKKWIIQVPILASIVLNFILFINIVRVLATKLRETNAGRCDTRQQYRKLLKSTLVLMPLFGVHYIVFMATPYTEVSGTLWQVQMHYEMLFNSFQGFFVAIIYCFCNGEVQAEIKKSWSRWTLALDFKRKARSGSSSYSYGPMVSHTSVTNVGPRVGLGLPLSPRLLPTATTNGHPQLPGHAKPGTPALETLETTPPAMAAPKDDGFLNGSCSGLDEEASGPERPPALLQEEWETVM
In short: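 Signal increase flags agonism. GP2 cells, derived from HEK-293, express human PTHR1 and a GloSensor cAMP construct.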

[9] = qHTS of pediatric cancer cell lines to identify multiple opportunities for drug repurposing: Primary screen for DAOY cells (AID 1347090); note: nearly all actives have a fitted effect of over 55% in size; note: potency is the fitted concentration of half-maximal effect
In short: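 Cell viability, CellTiter-Glo luminescence; 500-1,000 cells/well, 8- or 11-point titration, 48 h compound exposure at 37 degrees C, 5% CO2. Controls: DMSO neutral, bortezomib 2.3 µM final as positive.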

[10] = qHTS of pediatric cancer cell lines to identify multiple opportunities for drug repurposing: Primary screen for TC32 cells (AID 1347089); note: nearly all actives have a fitted effect of over 60% in size
In short: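 Luminescent CellTiter-Glo read-out of metabolically active TC32 cells after 48 h compound exposure. Primary: MIPE 11-point, 0.78 nM–46 µM; NPC 8-point, 0.59 nM–46 µM. Confirmatory: 11-point dilutions.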

SMILES: CCN(CC)CCOC(=O)c1ccc(N)cc1
- Potency [1]: inactive
- outcome [2]: inactive
- outcome [3]: inactive
- Potency [4]: inactive
- outcome [5]: inactive
- outcome [6]: inactive
- outcome [7]: inactive
- outcome [8]: inactive
- Potency [9]: inactive

SMILES: CC(=O)N[C@@H](CS)C(=O)O
- Potency [1]: inactive
- outcome [2]: inactive
- outcome [3]: inactive
- Potency [4]: inactive
- outcome [5]: inactive
- outcome [6]: inactive
- outcome [7]: inactive
- outcome [8]: inactive
- Potency [10]: inactive
- Potency [9]: inactive

SMILES: O=C1NCC2(CCN(CCc3ccccc3)CC2)O1
- Potency [1]: inactive
- outcome [2]: inactive
- outcome [3]: inactive
- Potency [4]: inactive
- outcome [5]: inactive
- outcome [6]: inactive
- outcome [7]: inactive
- outcome [8]: inactive
- Potency [9]: inactive

SMILES: CC(C)[C@H](CO)Nc1nc(Nc2ccc(C(=O)O)c(Cl)c2)c2ncn(C(C)C)c2n1
- Potency [4]: inactive

SMILES: O=c1cc(-c2ccc(O)cc2)oc2cc(O)cc(O)c12
- outcome [2]: inactive
- outcome [3]: inactive
- Potency [4]: inactive
- outcome [5]: inactive
- outcome [7]: inactive
- outcome [8]: inactive
- Potency [10]: inactive
- Potency [9]: 14.8 µM (active)

SMILES: Clc1ccc(C(c2ccc(Cl)cc2)n2cc[n+](CC(OCc3ccc(Cl)cc3Cl)c3ccc(Cl)cc3Cl)c2)cc1 (centres undefined)
- outcome [2]: inactive
- outcome [3]: inactive
- Potency [4]: 11.8 µM (active)
- outcome [7]: inactive
- outcome [8]: inactive
- Potency [10]: inactive
- Potency [9]: 23.5 µM (active)

SMILES: NCCS
- Potency [1]: inactive
- outcome [2]: inactive
- outcome [3]: inactive
- Potency [4]: inactive
- outcome [5]: inactive
- outcome [6]: inactive
- outcome [7]: inactive
- outcome [8]: inactive
- Potency [10]: inactive
- Potency [9]: inactive

SMILES: COC(=O)[C@@H]1[C@H]2C[C@H]3c4[nH]c5ccccc5c4CCN3C[C@@H]2CC[C@@H]1O
- outcome [2]: inactive
- outcome [3]: inactive
- Potency [4]: inactive
- outcome [8]: inactive
- Potency [10]: inactive
- Potency [9]: inactive

SMILES: CCCCC1C(=O)N(c2ccccc2)N(c2ccccc2)C1=O
- outcome [2]: inactive
- outcome [3]: inactive
- Potency [4]: inactive
- outcome [8]: inactive
- Potency [10]: inactive
- Potency [9]: inactive

SMILES: O=c1c(-c2ccc(O)cc2)coc2cc(O)ccc12
- Potency [1]: inactive
- outcome [2]: inactive
- outcome [3]: inactive
- Potency [4]: inactive
- outcome [8]: inactive
- Potency [10]: inactive
- Potency [9]: inactive

SMILES: CC(C)NCC(O)COc1cccc2[nH]ccc12 (centres undefined)
- Potency [1]: inactive
- outcome [2]: inactive
- outcome [3]: inactive
- Potency [4]: inactive
- outcome [5]: inactive
- outcome [6]: inactive
- outcome [7]: inactive
- outcome [8]: inactive
- Potency [10]: inactive
- Potency [9]: inactive

SMILES: O=C(NC1CCOCC1)c1ccc(-c2cc(-c3cn[nH]c3-c3ccccn3)ccn2)cc1
- Potency [4]: inactive
- Potency [10]: inactive
- Potency [9]: inactive

SMILES: Clc1cc(Cl)cc(CNc2ncncc2-c2ccc3c(c2)OCO3)c1
- Potency [4]: 18.7 µM (active)
- Potency [10]: inactive

SMILES: OC[C@H]1O[C@@H](Oc2cc(O)cc(C=Cc3ccc(O)cc3)c2)[C@H](O)[C@@H](O)[C@H]1O
- Potency [4]: inactive
- Potency [10]: inactive

SMILES: NC1=N[C@@]2(c3cc(NC(=O)c4ccc(F)cn4)ccc3F)COC[C@@H]2CS1
- Potency [4]: inactive
- Potency [10]: inactive
- Potency [9]: 4.69 µM (active)

SMILES: O=C(CCc1ccc(O)cc1)c1c(O)cc(O)cc1O[C@@H]1O[C@H](CO)[C@H](O)[C@H](O)[C@H]1O
- Potency [4]: inactive
- Potency [10]: inactive

SMILES: COc1ccc(-c2coc3cc(O)ccc3c2=O)cc1
- Potency [4]: inactive
- Potency [10]: inactive
- Potency [9]: inactive

SMILES: O=C1NC(=O)C(=Cc2ccc3nccnc3c2)S1
- Potency [4]: inactive
- Potency [10]: inactive

SMILES: NC(=O)NN=Cc1ccc([N+](=O)[O-])o1
- Potency [4]: inactive
- Potency [10]: inactive
- Potency [9]: inactive

SMILES: COc1ccc2c(Oc3ccc(NC(=O)c4c(C)n(CC(C)(C)O)n(-c5ccccc5)c4=O)cc3F)ccnc2c1
- Potency [4]: inactive
- Potency [10]: inactive

SMILES: Cc1nnc(C(C)C)n1C1C[C@H]2CC[C@@H](C1)N2CC[C@H](NC(=O)C1CCC(F)(F)CC1)c1ccccc1 (some centres undefined)
- Potency [4]: inactive
- Potency [10]: inactive

SMILES: CC=CC[C@@H](C)C(=O)[C@H]1C(=O)N[C@@H](C(C)C)C(=O)N(C)CC(=O)N(C)[C@@H](CC(C)C)C(=O)N[C@@H](C(C)C)C(=O)N(C)[C@@H](CC(C)C)C(=O)N[C@@H](C)C(=O)N[C@H](C)C(=O)N(C)[C@@H](CC(C)C)C(=O)N(C)[C@@H](CC(C)C)C(=O)N(C)[C@@H](C(C)C)C(=O)N1C
- Potency [4]: inactive
- Potency [10]: inactive
